From article PMC9911399, “Two distinct binding modes provide the RNA-binding protein RbFox with extraordinary sequence specificity”
Numbering of substitutions follows the chain as printed; changes in the protein carry UniProt numbers. The full ranking holds about 16,000 sequences; the median of “ka relative to ugcaugu” is about 0.0091, and the highest 2% start at about 0.032. What follows is part of a selection rich in the highest values, with near analogues and random picks from the rest.

B1: AAUCAAU (DNA:RNA)
RNA: GGGAGACCGGAAUUCAGAUUGUCCAAUCAAUUUAAAUCCCGUCGUAGCCACCA
DNA 1: CAATCTGAATTCCGGTCTCCC
DNA 2: TGGTGGCTACGACGGGATT
B2: GAAAAUG (DNA:RNA)
RNA: B1 RNA with A25G, U27A, C28A, A30U, U31G
DNA 1: CAATCTGAATTCCGGTCTCCC
DNA 2: TGGTGGCTACGACGGGATT
B3: CCUGCUU (DNA:RNA)
RNA: B1 RNA with A25C, A26C, C28G, A29C, A30U
DNA 1: CAATCTGAATTCCGGTCTCCC
DNA 2: TGGTGGCTACGACGGGATT
B4: AUGUAGU (DNA:RNA)
RNA: B1 RNA with A26U, U27G, C28U, A30G
DNA 1: CAATCTGAATTCCGGTCTCCC
DNA 2: TGGTGGCTACGACGGGATT
B5: UAUUUGU (DNA:RNA)
RNA: B1 RNA with A25U, C28U, A29U, A30G
DNA 1: CAATCTGAATTCCGGTCTCCC
DNA 2: TGGTGGCTACGACGGGATT
B6: CACGCGU (DNA:RNA)
RNA: B1 RNA with A25C, U27C, C28G, A29C, A30G
DNA 1: CAATCTGAATTCCGGTCTCCC
DNA 2: TGGTGGCTACGACGGGATT
B7: GCAUUGC (DNA:RNA)
RNA: GGGAGACCGGAAUUCAGAUUGUCCGCAUUGCUUAAAUCCCGUCGUAGCCACCA
DNA 1: CAATCTGAATTCCGGTCTCCC
DNA 2: TGGTGGCTACGACGGGATT
B8: GCCAUGC (DNA:RNA)
RNA: B7 RNA with A27C, U28A
DNA 1: CAATCTGAATTCCGGTCTCCC
DNA 2: TGGTGGCTACGACGGGATT
B9: GAAUGCU (DNA:RNA)
RNA: B7 RNA with C26A, U29G, G30C, C31U
DNA 1: CAATCTGAATTCCGGTCTCCC
DNA 2: TGGTGGCTACGACGGGATT
B10: GUUAUGC (DNA:RNA)
RNA: B7 RNA with C26U, A27U, U28A
DNA 1: CAATCTGAATTCCGGTCTCCC
DNA 2: TGGTGGCTACGACGGGATT
B11: GUAUGCU (DNA:RNA)
RNA: B7 RNA with C26U, U29G, G30C, C31U
DNA 1: CAATCTGAATTCCGGTCTCCC
DNA 2: TGGTGGCTACGACGGGATT
B12: GGCAUGC (DNA:RNA)
RNA: B7 RNA with C26G, A27C, U28A
DNA 1: CAATCTGAATTCCGGTCTCCC
DNA 2: TGGTGGCTACGACGGGATT
B13: GUCAUGC (DNA:RNA)
RNA: B7 RNA with C26U, A27C, U28A
DNA 1: CAATCTGAATTCCGGTCTCCC
DNA 2: TGGTGGCTACGACGGGATT
B14: GCAUGCU (DNA:RNA)
RNA: B7 RNA with U29G, G30C, C31U
DNA 1: CAATCTGAATTCCGGTCTCCC
DNA 2: TGGTGGCTACGACGGGATT
B15: CGCAUGC (DNA:RNA)
RNA: B7 RNA with G25C, C26G, A27C, U28A
DNA 1: CAATCTGAATTCCGGTCTCCC
DNA 2: TGGTGGCTACGACGGGATT
B16: UGAGAAA (DNA:RNA)
RNA: B1 RNA with A25U, A26G, U27A, C28G, U31A
DNA 1: CAATCTGAATTCCGGTCTCCC
DNA 2: TGGTGGCTACGACGGGATT
B17: UCCUACG (DNA:RNA)
RNA: B7 RNA with G25U, A27C, U29A, G30C, C31G
DNA 1: CAATCTGAATTCCGGTCTCCC
DNA 2: TGGTGGCTACGACGGGATT
B18: AACCACA (DNA:RNA)
RNA: B1 RNA with U27C, A30C, U31A
DNA 1: CAATCTGAATTCCGGTCTCCC
DNA 2: TGGTGGCTACGACGGGATT
B19: ACAUAGU (DNA:RNA)
RNA: B7 RNA with G25A, U29A, C31U
DNA 1: CAATCTGAATTCCGGTCTCCC
DNA 2: TGGTGGCTACGACGGGATT
B20: CGCCAUA (DNA:RNA)
RNA: B1 RNA with A25C, A26G, U27C, A30U, U31A
DNA 1: CAATCTGAATTCCGGTCTCCC
DNA 2: TGGTGGCTACGACGGGATT
B21: AUUUUUA (DNA:RNA)
RNA: B1 RNA with A26U, C28U, A29U, A30U, U31A
DNA 1: CAATCTGAATTCCGGTCTCCC
DNA 2: TGGTGGCTACGACGGGATT
B22: UGUUCCG (DNA:RNA)
RNA: B1 RNA with A25U, A26G, C28U, A29C, A30C, U31G
DNA 1: CAATCTGAATTCCGGTCTCCC
DNA 2: TGGTGGCTACGACGGGATT
B23: ACGCACG (DNA:RNA)
RNA: B1 RNA with A26C, U27G, A30C, U31G
DNA 1: CAATCTGAATTCCGGTCTCCC
DNA 2: TGGTGGCTACGACGGGATT
B24: CGCACCG (DNA:RNA)
RNA: GGGAGACCGGAAUUCAGAUUGUCCCGCACCGUUAAAUCCCGUCGUAGCCACCA
DNA 1: CAATCTGAATTCCGGTCTCCC
DNA 2: TGGTGGCTACGACGGGATT
B25: GCACGUA (DNA:RNA)
RNA: B7 RNA with U28C, U29G, G30U, C31A
DNA 1: CAATCTGAATTCCGGTCTCCC
DNA 2: TGGTGGCTACGACGGGATT
B26: CCGCACG (DNA:RNA)
RNA: B24 RNA with G26C, C27G, A28C, C29A
DNA 1: CAATCTGAATTCCGGTCTCCC
DNA 2: TGGTGGCTACGACGGGATT
B27: GCACGUG (DNA:RNA)
RNA: B7 RNA with U28C, U29G, G30U, C31G
DNA 1: CAATCTGAATTCCGGTCTCCC
DNA 2: TGGTGGCTACGACGGGATT
B28: UCGUCCG (DNA:RNA)
RNA: B24 RNA with C25U, G26C, C27G, A28U
DNA 1: CAATCTGAATTCCGGTCTCCC
DNA 2: TGGTGGCTACGACGGGATT
B29: UCGCACG (DNA:RNA)
RNA: B1 RNA with A25U, A26C, U27G, A30C, U31G
DNA 1: CAATCTGAATTCCGGTCTCCC
DNA 2: TGGTGGCTACGACGGGATT
B30: GCACACG (DNA:RNA)
RNA: B7 RNA with U28C, U29A, G30C, C31G
DNA 1: CAATCTGAATTCCGGTCTCCC
DNA 2: TGGTGGCTACGACGGGATT
B31: GCACGAA (DNA:RNA)
RNA: B7 RNA with U28C, U29G, G30A, C31A
DNA 1: CAATCTGAATTCCGGTCTCCC
DNA 2: TGGTGGCTACGACGGGATT
B32: UCGCACC (DNA:RNA)
RNA: B1 RNA with A25U, A26C, U27G, A30C, U31C
DNA 1: CAATCTGAATTCCGGTCTCCC
DNA 2: TGGTGGCTACGACGGGATT
B33: GCACGAG (DNA:RNA)
RNA: B7 RNA with U28C, U29G, G30A, C31G
DNA 1: CAATCTGAATTCCGGTCTCCC
DNA 2: TGGTGGCTACGACGGGATT
B34: GCACGAU (DNA:RNA)
RNA: B1 RNA with A25G, A26C, U27A, A29G
DNA 1: CAATCTGAATTCCGGTCTCCC
DNA 2: TGGTGGCTACGACGGGATT

molecular target: T1, RBFOX1 RRM (Homo sapiens, UniProt Q9NWB1 109-208); assay: EMSA; HiTS-Eq, 1 nM pool, 10 min; buffer printed only for the single-RNA assays: 10 mM Tris pH 7.5, 150 mM NaCl, 3.4 mM EDTA, 0.001% NP-40, 30 C; settings: tags: His6 N-terminal (pET28a); label: 5' 32P
T1 sequence: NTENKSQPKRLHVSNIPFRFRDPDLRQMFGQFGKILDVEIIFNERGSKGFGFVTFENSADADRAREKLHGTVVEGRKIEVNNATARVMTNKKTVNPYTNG
Outline: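 Relative association constants, normalised to the cognate motif, were derived by comparing read counts of each RNA species with those of the control reaction. The RNA sequenced was the free fraction, separated by 8% native PAGE after a 10 min equilibration in 50 µL of 1 nM 5′-radiolabelled RNA (7 randomized nucleotides) with increasing concentrations of purified wild-type or mutant RbFox RRM.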

Binder | binding signal
B1 | 0.000959 KA relative to UGCAUGU
B2 | 0.00709 KA relative to UGCAUGU
B3 | 0.0137 KA relative to UGCAUGU
B4 | 0.00813 KA relative to UGCAUGU
B5 | 0.0237 KA relative to UGCAUGU
B6 | 0.00634 KA relative to UGCAUGU
B7 | 0.0184 KA relative to UGCAUGU
B8 | 0.0131 KA relative to UGCAUGU
B9 | 0.0201 KA relative to UGCAUGU
B10 | 0.0151 KA relative to UGCAUGU
B11 | 0.018 KA relative to UGCAUGU
B12 | 0.627 KA relative to UGCAUGU
B13 | 0.0144 KA relative to UGCAUGU
B14 | 0.779 KA relative to UGCAUGU
B15 | 0.895 KA relative to UGCAUGU
B16 | 0.016 KA relative to UGCAUGU
B17 | 0.00598 KA relative to UGCAUGU

Binder | binding signal
B18 | 0.00121 KA relative to UGCAUGU
B19 | 0.00187 KA relative to UGCAUGU
B20 | 0.00265 KA relative to UGCAUGU
B21 | 0.00169 KA relative to UGCAUGU
B22 | 0.0186 KA relative to UGCAUGU
B23 | 0.0314 KA relative to UGCAUGU
B24 | 0.00744 KA relative to UGCAUGU
B25 | 0.0281 KA relative to UGCAUGU
B26 | 0.0481 KA relative to UGCAUGU
B27 | 0.0821 KA relative to UGCAUGU
B28 | 0.016 KA relative to UGCAUGU
B29 | 0.0586 KA relative to UGCAUGU
B30 | 0.00843 KA relative to UGCAUGU
B31 | 0.0197 KA relative to UGCAUGU
B32 | 0.0108 KA relative to UGCAUGU
B33 | 0.0362 KA relative to UGCAUGU
B34 | 0.0227 KA relative to UGCAUGU
